Source: PubChem
An excerpt weighted towards active compounds, which were near 2.4% of everything screened.
D2 PAM-1: positive allosteric modulators of human D2 dopamine receptor | HEK293 T-REx D2, calcium flux, EC20 dopamine potentiation | potentiation, % at 10 µM | P14416 | hit rate 0.34% among 340,000;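 active = potentiation over 3 SD above the plate norm, cut at about 30% in these data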; also: 0% is about no effect
Target sequence (P14416 whole entry, looked up): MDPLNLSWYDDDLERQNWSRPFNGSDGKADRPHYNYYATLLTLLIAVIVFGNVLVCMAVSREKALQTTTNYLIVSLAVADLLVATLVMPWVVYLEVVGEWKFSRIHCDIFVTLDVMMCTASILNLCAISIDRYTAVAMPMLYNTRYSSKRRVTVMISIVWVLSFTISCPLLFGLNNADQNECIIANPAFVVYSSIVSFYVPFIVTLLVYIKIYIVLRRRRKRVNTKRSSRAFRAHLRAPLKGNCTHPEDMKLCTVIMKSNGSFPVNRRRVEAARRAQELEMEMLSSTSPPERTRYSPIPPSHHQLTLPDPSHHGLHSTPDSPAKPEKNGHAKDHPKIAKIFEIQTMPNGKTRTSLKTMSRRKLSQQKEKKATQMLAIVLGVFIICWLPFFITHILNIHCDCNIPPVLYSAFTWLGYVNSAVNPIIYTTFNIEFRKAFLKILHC
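Cells plated with tetracycline inducer and held overnight at 30 C; calcium dye loaded 30–90 min at room temperature; baseline taken, compound added and read 180 s; EC20 dopamine then added and read 180 s.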
D2 ag-1: D2 dopamine receptor (human) agonism; P14416; HEK293 T-REx D2 cells, calcium flux agonist mode; activation, % at 2 µM; hit rate 0.53% among 340,000; AID 485358;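 active = activation over 3 SD above normal in the single-dose calcium agonist read, cut at about 30% in these data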; also: 0% is about no effect
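Tetracycline-induced HEK293 T-REx cells with force-coupled D2 receptor, plated overnight at 30 C, loaded with no-wash calcium dye. After a 10 s baseline, compound was pin-added and calcium flux read kinetically for 180 s; calcium rises flagged agonists.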
D2 antag: D2 dopamine receptor (human) antagonism. hit rate 2% among 340,000. inhibition, % at 10 µM. AID 485344. P14416. HEK293 TREx D2 cells, calcium flux, dopamine EC80; in the data active = inhibition above about 30%; inactive = below that, where a call was filed; also: 0% is about no effect
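Inhibition of EC80 dopamine-driven calcium flux, recorded kinetically, defines activity here; cells are a tetracycline-induced HEK293 T-REx line expressing force-coupled D2.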
D2 ag-2: agonists of human D2 dopamine receptor (beta-arrestin) | P14416 | hit rate 0.084% among 360,000 | activation, % (no concentration beside the values) | DiscoveRx PathHunter D2 beta-arrestin, luminescence, 90 min; 100% = 57 uM dopamine signal; in the data active = activation above about 40%; inconclusive = between about 15% and that limit
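DiscoveRx PathHunter D2 beta-arrestin cells (2,100/well) attached overnight, then compound-stimulated 90 min at 37 C in HBSS/10 mM HEPES/0.1% Tween-20 buffer; beta-galactosidase complementation read by luminescence after 1 h at ambient temperature. Dopamine 57 uM final (EC100) as control.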
D2 PAM-2: potentiates the human D2 dopamine receptor allosterically. P14416. DiscoveRx D2 beta-arrestin cells, luminescence, 90 min; 100% = 57 uM dopamine signal. potentiation, % (no concentration beside the values). hit rate 0.23% among 360,000; in the data active = potentiation above about 50%; inconclusive = mostly about 30% to 49%
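PathHunter D2 cells, attached overnight at 37 deg C, received compound in DMSO plus dopamine at EC20 (50 nM final) for 90 min at 37 deg C. Beta-arrestin recruitment was read as luminescence after 1 h with detection reagent at ambient temperature.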
Active calls of the source: *.

How did COc1cccc(C(=O)NCC(=O)N2CCC3(CC2)NCCc2[nH]cnc23)c1OC do in these assays?
D2 PAM-1: 4; D2 ag-1: 0; D2 antag: 30*; D2 ag-2: -1; D2 PAM-2: -3

What do the screens show for `CCCCn1cc(S(=O)(=O)c2ccccc2)c(=O)c2cc(F)c(N3CCC(C)CC3)cc21`?
D2 PAM-1: -5; D2 ag-1: -1

What do the screens show for `Cc1ccc(S(=O)(=O)NCCc2nnc(SCc3cccnc3)n2C)cc1`?
D2 PAM-1: 33*; D2 ag-1: 0; D2 antag: 11; D2 ag-2: -1; D2 PAM-2: -6

Results for CCc1ccc(CNc2ccc(N3CCN(C(C)=O)CC3)cc2)cc1 ?
D2 PAM-1: 8; D2 ag-1: 0; D2 antag: -2; D2 ag-2: 12; D2 PAM-2: 81*

What do the screens show for `CC(=O)c1c(N2CCN(Cc3ccccc3)CC2)[nH]c(-c2ccccc2)nc1=S`?
D2 PAM-1: -21; D2 ag-1: 1; D2 antag: 73*; D2 ag-2: -2; D2 PAM-2: -55

What do the screens show for `CC1CCC(NC(=O)CCS(=O)(=O)c2ccc3c(c2)NC(=O)CS3)CC1` (centres undefined)?
D2 PAM-1: -1; D2 ag-1: 1; D2 antag: 3; D2 ag-2: -2; D2 PAM-2: -4

How did CCOC(=O)c1cc(NC(=O)c2ccc(Cl)cc2)c(=O)n2c1oc1ccc(Cl)cc12 do in these assays?
D2 PAM-1: 15; D2 ag-1: 1; D2 antag: 32*; D2 ag-2: 0; D2 PAM-2: -20

How did COc1ccccc1/C=C/CN1CCCC(CO)(CCc2ccccc2)C1 (centres undefined) do in these assays?
D2 PAM-1: -19; D2 ag-1: 0; D2 antag: 71*; D2 ag-2: 4; D2 PAM-2: -23

Results for C=CCC(CC=C)(CNC(=O)C(=O)Nc1cccc(C(F)(F)F)c1)c1ccccc1 ?
D2 PAM-1: 4; D2 ag-1: 6

How did COc1ccc(-c2noc(-c3ccc(Cl)cc3[N+](=O)[O-])n2)cc1OC do in these assays?
D2 PAM-1: 18; D2 ag-1: -1; D2 antag: 0; D2 ag-2: inconclusive; D2 PAM-2: 89*

How did Cc1c(NC(=O)c2cccc(NC(=O)Cc3ccc(Cl)cc3)c2)c(=O)n(-c2ccccc2)n1C do in these assays?
D2 PAM-1: 1; D2 ag-1: 0; D2 antag: 33*; D2 ag-2: -2; D2 PAM-2: -1

How did COC(=O)c1sccc1NC(=S)N1CCCCC1 do in these assays?
D2 PAM-1: 22; D2 ag-1: 0; D2 antag: -2; D2 ag-2: -2; D2 PAM-2: 10

What do the screens show for `CCOC(=O)CC1Sc2ccccc2NC1=O` (centres undefined)?
D2 PAM-1: 18; D2 antag: -11; D2 ag-2: -4; D2 PAM-2: -4

What do the screens show for `CCN1CCN(C(c2cccc(OC)c2)c2c(O)cc(C)n(Cc3ccco3)c2=O)CC1` (centres undefined)?
D2 PAM-1: 1; D2 ag-1: 0

How did Oc1c(Cl)cc(Cl)c2c1NCCC2 do in these assays?
D2 PAM-1: 1; D2 ag-1: 1; D2 antag: 39*; D2 ag-2: inconclusive; D2 PAM-2: 17

How did O=S1(=O)CCOC[C@H](CC2CCCCC2)N1Cc1cccc(Cl)c1 do in these assays?
D2 PAM-1: 9; D2 ag-1: 0; D2 antag: -15; D2 ag-2: -1; D2 PAM-2: -5

Results for O=S(=O)(Nc1cccc2ccccc12)c1cccs1 ?
D2 PAM-1: -2; D2 ag-1: 0; D2 antag: -17; D2 ag-2: 91*; D2 PAM-2: 1

What do the screens show for `COCCCN1C(=O)c2ccc(C(=O)Nc3cccc(OC)c3)cc2C1=O`?
D2 PAM-1: 0; D2 ag-1: 0; D2 antag: 13; D2 ag-2: -1; D2 PAM-2: -2

How did COc1cccc2cc(C(=O)NCCc3c(C)[nH]c4ccc(F)cc34)c(=O)oc12 do in these assays?
D2 PAM-1: 1; D2 ag-1: 0

Results for Cc1c(Cl)cccc1NC(=O)Cc1ccc([N+](=O)[O-])cc1 ?
D2 PAM-1: -7; D2 ag-1: 0; D2 antag: 45*; D2 ag-2: 3; D2 PAM-2: 6

Results for Cc1cccc2sc(N(Cc3cccnc3)C(=O)c3cccs3)nc12 ?
D2 PAM-1: 3; D2 ag-1: 0

Results for CCCc1nc2ccc(NC(=O)c3ccco3)cc2c(=O)n1Cc1ccc(Cl)cc1 ?
D2 PAM-1: 45*; D2 ag-1: 0; D2 antag: 0; D2 ag-2: -3; D2 PAM-2: -6

How did COc1ccc(S(=O)(=O)Nc2ccc(S(=O)(=O)Nc3nccs3)cc2)cc1 do in these assays?
D2 PAM-1: -1; D2 ag-1: 0; D2 antag: 50*; D2 ag-2: -2; D2 PAM-2: 1

How did COc1ccc(Cl)cc1NCc1nnc2n1CCCCC2 do in these assays?
D2 PAM-1: 1; D2 ag-1: -1

How did CN(C1=NC(=O)C(CC(=O)Nc2ccc(Br)cc2)S1)c1ccc(O)cc1 (centres undefined) do in these assays?
D2 PAM-1: -24; D2 ag-1: 0; D2 antag: 40*; D2 ag-2: 0; D2 PAM-2: -24

What do the screens show for `CCCC[n+]1ccn(-c2nc3c([N+](=O)[O-])cccc3n2C)c1`?
D2 PAM-1: -8; D2 ag-1: 0; D2 antag: 34*; D2 ag-2: -7; D2 PAM-2: -69

What do the screens show for `C=CCc1cc(Cl)ccc1OCCNCCCOC`?
D2 PAM-1: -33; D2 ag-1: 1; D2 antag: 37*; D2 ag-2: -1; D2 PAM-2: -16

Results for CC(C)c1ccc2nc(N)sc2c1 ?
D2 PAM-1: -3; D2 ag-1: 0; D2 antag: -19; D2 ag-2: 1; D2 PAM-2: -6

What do the screens show for `O=C(N/N=C/c1ccc(OC(F)F)cc1)c1ccc(Br)cc1`?
D2 PAM-1: -20; D2 ag-1: -1; D2 antag: 31*; D2 ag-2: 0; D2 PAM-2: -31

Results for COc1ccccc1CNC(=O)CCCCn1c(=O)c2ccccc2n(CC(=O)Nc2cccc(Cl)c2)c1=O ?
D2 PAM-1: 16; D2 ag-1: 1

What do the screens show for `CCOc1ccccc1C(=O)NC1CC2CCCC(C1)N2Cc1ccc(C)cc1` (centres undefined)?
D2 PAM-1: -22; D2 ag-1: -1; D2 antag: 84*; D2 ag-2: -2; D2 PAM-2: -19
